This is part of a sample that, as a whole, favours compounds with a hit. Of some 83,000 tested, about 20% had one in any assay.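 In brief: 96-well plates, 48 h treatment, single concentration, percent growth endpoint.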 Unmarked numbers belong to inactive results. The source made the active and inactive calls. How the source made its calls: active means growth percent below 10; inactive means the rest.
tested on: MDA-MB-468 breast; assay: NCI-60 one-dose screen, 48 h (100 = growth as untreated, 0 = no growth, -100 = all killed); details: 10 µM unless noted

Row | SMILES | growth
1 | CCOC(=O)c1c(O)c2cc(-c3ccccc3)nc(OCC)c2c(=O)n1C | 89%
2 | OCC(Nc1ncnc2ccc(-c3cnc4cnccn34)cc12)c1ccccc1 (stereo not given) | -2.48% (active)
3 | CN(C)CCS(=O)(=O)Nc1cc(-c2ccc3ncc(C#N)c(Nc4ccc(F)c(Cl)c4)c3c2)cnc1Cl | -77.8% (active)
4 | COc1ccc2c(c1)OC(N(C(C)=O)C(C)=O)=C(C#N)C2c1ccc(F)cc1 (stereo not given) | -36.1% (active)
5 | NNC(=S)N/N=C/c1ccccn1 | 8.55% (active)
6 | COc1ccc(-c2conc2-c2ccccc2)cc1 | -4.68% (active)
7 | O=C1NC(=S)N[C@H]1CC(=O)n1cnc2ccccc21 | 86.3%
8 | CCN(CC)CCCNCc1cc(-c2ccccc2)nc2cc(Cl)ccc12 | -25.7% (active)
9 | C=C1C(=O)O[C@H]2[C@H]1CC/C(COC(=O)NCc1c[nH]c3ccc(F)cc13)=C\CC[C@@]1(C)O[C@@H]21 | -58.1% (active)
10 | CCOC(=O)C1C(=O)OC2CCCCC21 (stereo not given) | 110%
11 | C[C@]12CCC(=O)C=C1CCC1C2[C@@H](O)C[C@@]2(C)C1CC[C@]2(O)C(=O)COC(=O)CCC(=O)O (stereo not given in full) | 109%
12 | O=C(O)Cc1cc(=O)[nH]n(-c2ccccc2)c1=O | 102%
13 | COc1ccc(N2CCN(CC(=O)N3CCN(c4nnc(-c5ccc(Cl)cc5)c(-c5ccc(Cl)cc5)n4)CC3)CC2)cc1 | 78.6%
14 | CCN=c1cc2sc3cc(NCC)c(C)cc3nc-2cc1C | 30.7%
15 | Cc1ccsc1C(NC(=O)c1ccccc1)c1cc(Cl)c2cccnc2c1O (stereo not given) | 4.52% (active)
16 | CN1CCN(C(=O)[C@]2(C)CC[C@]3(C)CC[C@]4(C)C(=CC(=O)[C@@H]5[C@@]6(C)CCC(=O)NC(C)(C)[C@@H]6CC[C@]54C)[C@@H]3C2)CC1 | 101%
17 | O=S(Cc1ccccc1)/C(=C/NC(=S)Nc1cc(Cl)ccc1Cl)c1ccccc1 (stereo not given) | 106%
18 | Cc1cc(C)c(CC(=O)O)c(C)c1 | 111%
19 | O=C(C[n+]1ccnc2ccccc21)c1ccc(O)c(O)c1 | 3.88% (active)
20 | C(CCCC1=NCCO1)CCCC1=NCCO1 | 95%

Row | SMILES | growth
21 | O=C(OCc1ccc2c(Cl)cc(Cl)c(O)c2n1)n1cncn1 | 14%
22 | COc1ccc2nc3c(cc2c1)C(=O)CC(C(F)(F)F)C3 (stereo not given) | 35.6%
23 | COc1cc2cc(Oc3ccc(NC(=O)Nc4ccc(F)c(C(F)(F)F)c4)cc3)c(C)nc2cc1OCCN1CCOCC1 | -15.6% (active)
24 | O=C(Nc1cccc(Cl)c1)Nc1cccc(Cn2c(=O)[nH]c3ccc(Oc4ncccn4)cc3c2=O)c1 | -0.625% (active)
25 | C#CCN(C)CCCOc1ccc(NC(=O)CCCCCCCCC(=O)NO)cc1Cl | 27.6%
26 | O=c1cc(NC2CCN(CCCc3ccccc3)CC2)c2cc(Cl)ccc2o1 | -13.1% (active)
27 | CC(=O)OC[C@]12CC[C@H]3[C@@H](C[C@H]4O[C@]45CC=CC(=O)[C@]35C)[C@]1(O)CC[C@@]2(O)[C@@](C)(O)C1CC(C)=C(C)C(=O)O1 (stereo not given in full) | -52.8% (active)
28 | CCOC(=O)Nc1cc(-c2ccc(C)c(NS(C)(=O)=O)c2)nn2c(C)nnc12 | -26% (active)
29 | Nc1ncnc2c1c(-c1cccc(Cl)c1)nn2CC(=O)N1CCOCC1 | 98.6%
30 | CCN1C(=O)N(CC)C2C1NN=C1SC(c3ccccc3)=CC(=O)N12 (stereo not given) | 5.17% (active)
31 | CN(C)C1CCN(Cc2ccc(NC(=O)c3cncc(C#Cc4cnc(N)c5ncccc45)c3)cc2C(F)(F)F)CC1 | 67%
32 | Cc1ccc(-c2nc(N3CCNCC3)c3oc(-c4ccccc4)nc3n2)cc1 | -31.4% (active)
33 | COc1ccc(NC(=O)C(=O)c2c[nH]c3ccc(F)cc23)cc1 | 95.3%
34 | COc1ccc(-c2csc(N/N=C/c3c(-c4ccc(S(C)(=O)=O)cc4)nc4ccccn34)n2)cc1 | 106%
35 | CCN(CC)c1ccc(/C=C/c2ccc3cc(C)ccc3[n+]2CC)cc1 | -24% (active)
36 | CCCCOC(OCCCC)c1ccccc1 | 104%
37 | NC(=O)C1(N2CCCCC2)CCN(CCCC(=O)c2ccc(F)cc2)CC1 | -10.6% (active)
38 | Brc1ccc2[nH]cc(-c3nc(-c4c[nH]c5ncccc45)cs3)c2c1 | 43.6%
39 | Cc1ccc(NC2=CC(=O)C(=O)c3ccccc32)c(C)c1 | 14.1%
40 | O=C(O)CNS(=O)(=O)c1ccc(OCCOc2ccc(S(=O)(=O)NCC(=O)O)cc2)cc1 | 97.7%

Reference: PubChem BioAssay (NCI)
